A selection: hits, their analogues and other compounds. The true share with any hit is near 3.8%.
MITF TRPM1 HTS: activators of MITF-driven TRPM1 promoter activity in SK-MEL-5 cells; SK-MEL-5 TRPM1-promoter luciferase, 24 h; % of positive control, neutral wells = 0; AID 588334; activation, % at 12.5 µM; 300,000 tested, 0.75% active;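 active = mean activation of at least 80% with every replicate also reaching 80%; inconclusive = mean reaches 80% but some replicate falls short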;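 also: 0% = neutral control wells and 100% = parthenolide positive control wells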
HSF1 inhib: HSF1 inhibition. NIH3T3-HGL HSE-luciferase, MG132-induced, luminescence 8 h; active compounds read low. activity change, negative = inhibition, % at 7.5 µM (by protocol). 300,000 tested, 0.77% active;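 active = more than half of replicate wells show activity change below -50%, luminescence cut by over half; inconclusive = some wells, but at most half, below -50%; inactive = no replicate well below -50%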;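 also: luciferase reports HSF-1 transcriptional activity via heat shock element; 0% = median of DMSO wells and -100% = zero luminescence signal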
HSF-1 act: increases HSF-1 driven luciferase reporter signal | NIH3T3-HGL HSF-1 luciferase reporter, MG132, 8 h; 100% = twice DMSO control signal | activation, % at 9 µM | AID 504408 | 300,000 tested, 1.7% active;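 active = mean replicate activation of at least 50% with a set share of replicates each reaching 50%; inconclusive = only one of those two conditions met; inactive = mean below 50% and too few replicates reaching it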;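 also: 0% = median of the neutral control wells and 100% = twice that signal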
esBAF inh: inhibitors of esBAF chromatin remodeling in mouse ES cells; reporter increase, % at 12.5 µM; 350,000 tested, 2% active; AID 602393; Bmi1-luciferase knock-in reporter, 24 h; 100% = twice the neutral-well signal; in the data active = activation above about 40%; inconclusive = no clear call, values can overlap the other calls;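 also: 0% = median of the plate's neutral control wells and 100% = double that signal; a rise in the Bmi1 reporter signal indicates esBAF inhibition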
Wnt act: Wnt/beta-catenin pathway activation; activation, % at 9.35 µM; Wnt/beta-catenin reporter cell assay, activator, plate reader; 300,000 tested, 1.2% active; in the data active = activation above about 30%, passing the limit was not always enough; inconclusive = no clear call, values can overlap the other calls;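 also: 0% = neutral control wells and 100% = positive control wells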
* marks the source's active call; other numbers are inactive results; u = inconclusive; x = no result shown.

SMILES	MITF TRPM1 HTS	HSF1 inhib	HSF-1 act	esBAF inh	Wnt act
Cc1cnc(NC(=O)CCc2ccccc2)s1	39	-3	6	18	10
Cc1ccc(C(=O)Nc2ccsc2C(=O)O)cc1	28	30	48	x	26
C[C@H]1CN([C@@H](C)CO)C(=O)c2cc(NS(=O)(=O)c3cccs3)ccc2O[C@H]1CN(C)S(=O)(=O)c1cn(C)cn1	x	x	x	1	x
CC(C)(C)Nc1ncnc2sc(-c3ccccc3)cc12	-10	-2	37	9	0
CC(C)NC(=O)Nc1ccc2c(c1)C(=O)N(C)[C@H]1CC[C@H](CC(=O)Nc3ccc(F)cc3)O[C@@H]1CO2	x	x	x	-5	x
O=C(N[C@@H]1CC[C@@H](CCn2cc(C3(O)CCCC3)nn2)O[C@H]1CO)c1ccccc1F	x	x	x	-2	x
CSc1cccc(-n2cc(-c3ccc4c(c3)OCO4)[nH]c2=O)c1	10	12	21	45*	x
COc1ccc(S(=O)(=O)N2CCOCC2)cc1NC(=O)c1ccc2c(c1)OCCO2	-2	-10	-26	3	40*
C[C@@H]1CN([C@@H](C)CO)C(=O)c2cc(N(C)C)ccc2O[C@@H](C)CCCCO[C@H]1CN(C)S(C)(=O)=O	x	x	x	-7	x
CC(=O)c1ccc(OCc2cc(C(=O)N(C)CCOc3ccc(C)cc3)no2)cc1	116*	25	7	x	0
O=C1C2CCCCN2C(=O)N1CCCN1CCN(c2ccc(F)cc2)CC1 (stereo unspecified)	x	12	57*	-2	5
C[C@@H]1CN([C@@H](C)CO)C(=O)Cc2cc(NS(=O)(=O)c3ccc(F)cc3)ccc2O[C@@H]1CN(C)CC1CC1	x	x	x	-2	x
CN(C(=O)c1ccccc1C(=O)OCC(=O)Nc1ccc(S(N)(=O)=O)cc1)c1ccccc1	0	-79*	-83	x	-7
NC(=O)c1ccccc1N/C=C/C(=O)c1ccc(Cl)cc1Cl	32	20	66*	-11	x
C[C@@H]1CN([C@@H](C)CO)C(=O)c2cc(NC(=O)Nc3ccc(C(F)(F)F)cc3)ccc2O[C@@H](C)CCCCO[C@H]1CN(C)S(=O)(=O)c1ccc(F)cc1	x	x	x	0	x
CSc1ccccc1NC(=O)c1ccc(Br)o1	48	23	27	52*	6
COc1ccc(N=CC2=C(O)c3ccccc3C2=O)c(OC)c1	x	-73*	-78	-83	1
CC(=O)N1N=C(c2ccc(Cl)cc2)OC1c1ccc(C(C)C)cc1 (stereo unspecified)	32	-3	-4	x	1
COc1ccccc1-c1cn(CC[C@@H]2CC[C@H](NC(=O)C3CC3)[C@H](CO)O2)nn1	x	x	x	-1	x
Cc1nnc(SCc2nc3ccccc3s2)n1-c1ccccc1	10	7	12	72*	u
CCn1c(-c2ccc(C(C)(C)C)cc2)n[nH]c1=S	-2	1	3	22	x
CCC(=O)N(C)C[C@@H]1Oc2ncc(-c3ccccc3F)cc2C(=O)N([C@H](C)CO)C[C@H]1C	x	x	x	1	x
COc1ccc(S(=O)(=O)N[C@H]2CC[C@H](CCn3cc(-c4ccccc4F)nn3)O[C@H]2CO)cc1	x	x	x	0	x
CCCn1cnc2cc(NCc3ccc(Br)cc3)ccc21	46	24	38	52*	2
Cc1ccc(/C=N/Nc2ncnc3nc[nH]c23)cc1	74	3	7	0	47*
SMILES	MITF TRPM1 HTS	HSF1 inhib	HSF-1 act	esBAF inh	Wnt act
O=C(Nc1ncc(Cc2ccccc2)s1)C1COc2ccccc2O1 (stereo unspecified)	u	32	u	53*	x
O=C(Nc1ccc([N+](=O)[O-])cc1)Nc1ccc2c(c1)OCCO2	66	31	64*	x	18
CC1CCC(NC(=O)c2ccc(Br)o2)CC1 (stereo unspecified)	x	x	x	13	1
C[C@@H]1CN([C@@H](C)CO)C(=O)c2cccc(NC(=O)Nc3ccc4c(c3)OCO4)c2O[C@H]1CN(C)C	x	x	x	2	x
O=C(Nc1ccc2c(c1)Cc1ccccc1-2)c1ccco1	151*	32	56*	7	48*
COc1ccc(-c2csc(Nc3ncccc3C)n2)cc1OC	79	1	16	87*	3
COC(=O)CCCNC(=O)c1ccc2nc(Cc3ccc(OC)cc3)oc2c1	26	8	13	17	1
O=C(Nc1cccc2ccccc12)c1ccc(Br)o1	3	x	x	-14	x
C[C@H](CO)N1C[C@H](C)[C@H](CN(C)S(=O)(=O)c2ccccc2)Oc2ncc(-c3ccc(F)cc3)cc2C1=O	x	x	x	4	x
O=C(O)CCc1ccc(-c2ccccc2)n1-c1cccc(C(=O)O)c1	11	-7	14	39	u
O=C(O)c1ccc(COc2ccccc2Cl)cc1	21	-5	4	1	x
CCCc1cc(-c2n[nH]c(=S)n2-c2cccc(C)c2)cs1	-7	-1	26	45*	0
C[C@H](CO)N1C[C@H](C)[C@H](CN(C)CC2CC2)Oc2ccc(NC(=O)Cc3ccccc3)cc2C1=O	x	x	x	-1	x
O=C(O)Cc1sc(Nc2ccccc2)nc1-c1cccs1	20	14	27	x	35*
COC(=O)c1cn[nH]c1NC(=S)Nc1ccccc1C	u	7	20	67*	10
COc1ccc(OC)c(/C=C/C(=O)c2ccc3c(c2)OCCO3)c1	x	53	66*	23	-1
C[C@@H]1CCCCO[C@@H](CN(C)Cc2ccc(C(=O)O)cc2)[C@@H](C)CN([C@H](C)CO)C(=O)c2cc(NC(=O)Nc3ccccc3)ccc2O1	x	x	x	-8	x
CNC(=O)C[C@@H]1CC[C@H]2[C@@H](COc3ccc(NC(=O)Nc4cccc(C)c4)cc3C(=O)N2C)O1	x	x	x	5	x
Cc1csc(Nc2cccc3ccccc23)n1	23	6	24	x	-2
Cc1n[nH]c(C)c1S(=O)(=O)Nc1ccc2c(c1)OCCO2	3	-62*	-63	-21	0
Oc1ccc(-c2cnc3ccccc3n2)cc1	u	15	29	x	53*
Cc1ccc2oc(C(F)(F)C(F)F)cc(=O)c2c1	-13	-14	-28	x	-3
COc1ccc2nc3sc(C(=O)NCCN4CCc5ccccc5C4)cc3cc2c1	-6	8	3	89*	4
CC(=O)c1ccc(OCc2cc(C(=O)N(C)C3CCOC3)no2)cc1 (stereo unspecified)	70	-7	-7	61*	25
O=[N+]([O-])c1ccccc1/C=N\Nc1nccs1	-6	40	78*	19	-1
N=C1SCC(=O)N1c1nc(-c2ccccc2)cs1	59	9	31	u	x
CNC[C@H]1OCCCC[C@H](C)Oc2ccc(NC(=O)Nc3cccc4ccccc34)cc2C(=O)N([C@@H](C)CO)C[C@@H]1C	x	x	x	7	x
CCOC(=O)/C(=C\c1ccc(OC(F)F)cc1)C1=Nn2c(nnc2-c2ccc(Cl)cc2)SC1	-98	-83*	-83	x	x

Screening data as filed in PubChem.
